# Compound activity as filed in PubChem.
# An excerpt weighted towards active compounds, which were near 4.7% of everything screened.
# TRHR agonist-1: TRH receptor (human) agonism | activation, % at 2 µM | actives 0.18% (n = 360,000) | TRHR cells, calcium flux fluo-8, FDSS agonist mode | P34981; note: 0% is about no effect
#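 Agonist-mode FDSS calcium read (Ex 480/Em 530, 1 s cycles) in 1536-well TRHR cells with fluo-8 dye, after 10-cycle baseline and 23 nL compound addition; TRH at EC20 (10 nM final) added afterwards for the enhancer phase.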
# D1 potentiator: potentiators of human D1 dopamine receptor. P21728. HEK293 TREx D1 cells, calcium flux, dopamine EC20 potentiation. potentiation, % at 10 µM. actives 0.036% (n = 360,000). AID 504651; in the data active = potentiation above about 30%; note: 0% is about no effect
# Target sequence (P21728 whole entry, looked up): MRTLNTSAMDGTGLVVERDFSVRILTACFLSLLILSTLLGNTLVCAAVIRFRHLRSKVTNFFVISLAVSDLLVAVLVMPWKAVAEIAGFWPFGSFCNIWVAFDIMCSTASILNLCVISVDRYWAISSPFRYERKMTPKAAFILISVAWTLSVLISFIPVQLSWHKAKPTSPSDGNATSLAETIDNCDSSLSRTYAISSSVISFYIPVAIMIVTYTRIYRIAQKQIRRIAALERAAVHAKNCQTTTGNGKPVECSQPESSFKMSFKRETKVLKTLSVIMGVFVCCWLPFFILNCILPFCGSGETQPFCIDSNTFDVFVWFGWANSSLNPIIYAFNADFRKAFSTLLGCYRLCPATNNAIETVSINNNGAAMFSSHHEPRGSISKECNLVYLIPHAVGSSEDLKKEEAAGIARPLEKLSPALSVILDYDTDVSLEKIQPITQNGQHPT
# TRHR enhancer-1: allosteric enhancers of human TRH receptor; P34981; TRHR cells, fluo-8 calcium fluorescence, EC20 TRH enhancement; enhancement, % at 2 µM; actives 0.66% (n = 360,000); AID 493056; in the data active = enhancement above about 30%; note: 0% is about no effect
#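 TRHR-expressing cells loaded with fluo-8 calcium dye were read kinetically (ex 480/em 530) during compound addition, then stimulated with an EC20 of TRH (10 nM final). Enhancement of the Gq-mediated intracellular calcium response was scored.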
# D1 ag: human D1 receptor agonism | P21728 | HEK293 T-REx D1 cells, calcium flux, agonist mode | activation, % at 2 µM | actives 1% (n = 360,000); note: 0% is about no effect
#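 Tetracycline-induced HEK293 TREx D1 cells, force-coupled to calcium signalling, were dye-loaded with a no-wash calcium kit. Compound was pin-added after a 10 s baseline. Fluorescence was read kinetically at 1 cycle/s for 180 s, with calcium rises flagged as agonism.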
# D1 antag: human D1 dopamine receptor antagonism; P21728; HEK293 TREx D1 cells, calcium flux, dopamine EC80; stronger effect = lower value; activity change, negative = inhibition, % at 10 µM; actives 3.2% (n = 360,000); AID 504652; in the data active = activity change below about -30%; note: % is set by controls: 0 for no effect and ±100 for the full control effect
#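 Cells carrying a force-coupled, tetracycline-inducible human D1 receptor report calcium flux. Each well gets a 10 s baseline, compound with 180 s monitoring, then an EC80 dopamine stimulus with a second 180 s kinetic read.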
# TRHR enhancer-2: confirmation of human TRH receptor allosteric enhancers. shares compounds with TRHR enhancer-1. TRH receptor cell assay, enhancer confirmation qHTS. activity change, negative = inhibition, % at 46.1 µM. 970 tested, under 10 active. AID 493076; active = well fitted curve in the direction sought with a large enough effect; inconclusive = small, poorly fitted or top-dose-only effect, or another doubt; inactive = no such curve, though single readings can be large; an effect the other way counts as inactive or inconclusive;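 note: compound effect scored on response to added TRH at EC20 of 10 nM; 0% is about no effect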
# TRHR agonist-2: human TRH receptor agonism confirmation; TRHR-expressing cells, agonist activation read-out; actives 8% (n = 970); Potency, µM (top dose mostly 46.1 µM), without a hit: at the highest dose activation, hits mostly activators; shares compounds with TRHR enhancer-1; AID 493078; active = well fitted curve in the direction sought with a large enough effect; inconclusive = small, poorly fitted or top-dose-only effect, or another doubt; inactive = no such curve, though single readings can be large; an effect the other way counts as inactive or inconclusive; note: potency is the fitted concentration of half-maximal effect; 0% is about no effect; nearly all actives have a fitted effect of over 75% in size
# Starred values were filed as active, the others as inactive; ? = inconclusive; . = no result shown. Cut-off read from the data, not from the text of the source, unless noted: active = activation above about 30%; inactive = the rest.
SMILES,TRHR agonist-1,D1 potentiator,TRHR enhancer-1,D1 ag,D1 antag,TRHR enhancer-2,TRHR agonist-2
Cc1ccc(NC(=O)Cc2noc3ccccc23)cc1,0,-1,1,2,0,.,.
CC(=O)c1ccccc1OCCOc1ncnc2sccc12,1,-1,60*,11,1,1,7%
COc1ccc(-n2nc(C(=O)N3CCN(c4cccc(C(F)(F)F)c4)CC3)c3c4ccccc4n(C)c3c2=O)cc1Cl,-1,2,1,2,1,.,.
N#CCSc1nnc2sc3ccccc3n12,0,-2,-3,3,-9,.,.
CCCCNC(=O)c1cc(-c2ccc(F)cc2)on1,0,-3,41*,1,-5,-2,6%
O=C(CSC(=S)N1CCCCC1)N1N=CCC1c1ccccc1 (centres undefined),0,2,53*,-2,.,4,1%
CC(=O)c1ccc(NS(=O)(=O)c2c(C)cc(C)cc2C)cc1,0,-1,3,4,-5,.,.
COc1ccccc1C1(O)CCN(C(=O)c2cccs2)CC1,0,-5,46*,0,-3,-3,1%
CCCCNS(=O)(=O)c1ccc(NC(=O)C(Sc2ccccc2)c2ccccc2)cc1 (centres undefined),27,-4,2,13,15,-3,?
O=C(N/N=C/c1ccc(OCc2cnc(Cl)s2)cc1)c1ccncc1,0,-5,50*,16,-33*,1,2%
Cc1cccc(C)c1-n1ncc(C(=O)NCCCN2CCC(C)CC2)c1C1CCN(C(=O)OC(C)(C)C)CC1,2,14,13,11,29,.,.
CCS(=O)(=O)N1CCc2cc(C(=O)NCc3ccccc3OC)ccc21,-1,-1,-5,-1,3,.,.
COc1ccc(C(=O)OCC(=O)NCC2CCCCC2)cc1F,-1,2,41*,5,2,3,1%
CCCn1c(N)c(N2CCCCC2)c(=O)n(CC(=O)Nc2ccccc2C)c1=O,-1,-2,-2,0,8,.,.
CCC1OC23CCCCC2C(C#N)(C(=N)O3)C1(C#N)C#N (centres undefined),6,-7,-2,5,-18,.,.
Cc1noc(C)c1CSc1nnc2sc3ccccc3n12,0,13,43*,3,23,-5,1%
Cc1nn2c(-c3ccco3)ccnc2c1-c1ccc(Cl)cc1,1,-3,3,0,20,.,.
Cc1ccc(NC(=O)CCn2cccn2)cc1Cl,0,-5,5,2,9,.,.
COc1ccc(C(=O)NCC(c2cccnc2)N2CCN(c3ccccc3F)CC2)cc1OC (centres undefined),0,-3,-4,-1,10,.,.
N#CCc1c(C#N)c(N)nc(N2CCN(C=O)CC2)c1C#N,1,-2,0,0,8,.,.
CC(C)=CCc1c(O)ccc(C(=O)Cc2ccccc2)c1O,2,0,67*,13,-22,0,?
CCN1C(=O)N/C(=C/c2ccc(Sc3ccc(C)cc3)o2)C1=O,-1,-6,54*,3,-1,-8,1%
Cc1cccc(N2C(=O)C(O)=C(C(=O)c3cccs3)C2c2ccc(C(C)C)cc2)n1 (centres undefined),2,3,-4,1,1,.,.
O=C(Cn1c(=O)oc2cc(S(=O)(=O)N3CCCC3)ccc21)NCc1ccc(F)cc1,3,-5,-4,11,14,.,.
COc1ccc(N(C(=O)/C=C\C(=O)Nc2ccc(Cl)cc2)C(C(=O)NCc2ccco2)c2ccc(C)cc2)cc1 (centres undefined),2,0,0,7,25,.,.
SMILES,TRHR agonist-1,D1 potentiator,TRHR enhancer-1,D1 ag,D1 antag,TRHR enhancer-2,TRHR agonist-2
Cc1ccc(C(=O)COC(=O)c2cc(=O)[nH]c3ccccc23)cc1,-1,-3,47*,0,-11,4,1%
Cc1cccc(C)c1NC(=O)COC(=O)c1ccccc1Nc1ccccc1,35*,2,2,3,-8,-3,-1%
Cc1ccc(C(=O)c2ccccc2C(=O)O)s1,0,-3,-6,1,16,.,.
CCC(C)NC(=O)c1cc2c(=O)n(CC)c3ccccc3c2s1 (centres undefined),-1,-9,58*,2,4,-5,2%
Cc1cccc(C(=O)Oc2ccccc2C(=O)N2CCOCC2)c1,0,0,52*,4,6,-1,1%
Cc1ccc(S(=O)(=O)C2(C(=O)Nc3ccc(Cl)c(C(F)(F)F)c3)CC2)cc1,0,0,4,3,0,.,.
CN(C)S(=O)(=O)c1ccc(C(=O)NCC(=O)N/N=C/c2ccccc2)cc1,1,-1,82*,-1,14,-3,-1%
Cc1cccn2c(=O)c(C=Nc3ccccc3)c(NCCO)nc12,0,0,44*,1,-4,-15,0%
N#Cc1ccccc1OCc1nnc(-c2ccccc2Br)o1,0,4,44*,0,19,-18,3%
N#C/C(=C(/O)c1ccccc1F)c1nc2cc(C(F)(F)F)ccc2s1,1,-3,41*,2,-15,-1,-1%
COc1cc(OC)c(NC(=O)Nc2sc3nc4n(c(=O)c3c2C)CCC(C)CC4)cc1Cl (centres undefined),0,-6,-3,0,-7,.,.
CCc1noc(C)c1C(=O)Nc1nc2c(C)cccc2s1,0,-1,56*,3,-19,-2,-1%
C=CCn1c(C)cc(C(=O)CSc2nnc3c(Cl)cc(Cl)cn23)c1C,-1,-7,-1,0,-25,.,.
COC(=O)CCCNC(=O)OCc1ccc([N+](=O)[O-])cc1,-1,-6,67*,3,13,-3,2%
COc1cc(OC)c(NC(=O)N2CCCn3nc(C)cc32)cc1Cl,0,-2,14,3,6,.,.
COc1ccc(C(F)(F)F)cc1NC(=O)C(OC(=O)CNC(=O)c1ccccc1)c1ccccc1 (centres undefined),0,-7,-4,8,9,.,.
O=C(N/N=C/c1c(O)n(-c2ccc(Cl)cn2)c(=O)c2ccccc12)c1ccncc1,38*,-9,6,45*,-6,11,21µM*
CCc1ccc(NC(=O)c2ccc(Cn3nc(N4CCN(c5ccccc5)CC4)ccc3=O)o2)cc1,0,-3,1,0,-26,.,.
